Shown is part of a subset that was picked to be rich in hits.
Pf Dd2 growth – qHTS Primary assay for Inhibitors of Plasmodium falciparum Dd2 growth in vitro | Potency, µM (titrated, usually from 28.9 µM), inactives show at the highest dose activity, negative = inhibition, hits mostly inhibitors | P. falciparum Dd2 growth, SYBR Green, 72 h | 4.3% of 120,000 active; active = well fitted inhibition curve with a large enough effect;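 note: plate controls were DMSO vehicle for no effect and reference drug for full effect; nearly all actives have a fitted effect of over 65% in size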
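Readout: SYBR Green fluorescence, 485 nm excitation, 535 nm emission, after ~16 h lysis at 37C. Before that, Dd2-infected red cells (2.5% hematocrit) grew 72 h with compound, 29 uM top final concentration.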
Active calls of the source: *; i = inactive; ! = not active in a repeat; [ ] = another dose, or the depositor's remark. Potency is the fitted concentration of half-maximal effect.

SMILES	Pf Dd2 growth
COc1ccc(C)cc1NC(=O)CCC[C@@H]1[C@H]2CCCN3CCC[C@@H](CN1C)[C@@H]23	i
O=S(=O)(c1ccc(F)cc1)N1CCCC(Cc2noc(C3CC3)n2)C1 (stereo unspecified)	i
Cc1c(CC(=O)NCC2CC2)c2c(n1Cc1ccccc1F)CCCC2=O	-8%
CC(Oc1ccccc1F)C(=O)N1CCC(c2nc3ccccc3o2)CC1 (stereo unspecified)	8%
CCC(C)NC(=O)C(NC(=O)c1ccc(C)cc1)C1CCN(C(=O)c2ccc(F)cc2)CC1 (stereo unspecified)	i
O=C1c2[nH]nc(-c3ccccc3O)c2C(c2cccc(O)c2)N1Cc1ccncc1 (stereo unspecified)	12%
CS(=O)(=O)N1CCOc2ccc(CCC(=O)NCC3CCCO3)cc2C1 (stereo unspecified)	-4%
COc1ccc(-c2cc(C(F)(F)F)n3nc(C(=O)NCC45CC6CC(CC(C6)C4)C5)cc3n2)cc1OC	-8%
CCOc1ccc(CNC(=O)c2nn(-c3ccc(OC)cc3)c(=O)c3c2c2ccccc2n3C)cc1	50%
COCCNC(=O)c1cc(-c2ccc(OC)cc2)nc2c1c(C)nn2-c1ccccc1	-30%
COCCOC1CN(C2CCN(Cc3ccc(F)c(F)c3)CC2)C12CCCCC2 (stereo unspecified)	2.5µM*
O=C(Nc1nc2ccc(F)cc2s1)c1nc(S(=O)(=O)Cc2ccccc2F)ncc1Cl	77%
COc1cccc(-n2c(-c3ccccc3F)nc3c(cnn3-c3ccc(C)cc3)c2=O)c1	8.9µM*
COc1ccccc1CN1C(=O)C(=O)c2cccc(C)c21	29%
COCC(=O)NC[C@H]1CCN(Cc2sccc2C)C[C@H]1N(C)C	i
Cc1noc(C2CC3(CCN(C(=O)c4cnccn4)CC3)CN2C)n1 (stereo unspecified)	-4%
CC(=O)Nc1ccc2nc(SCCOc3ccccc3Cl)sc2c1	i
COc1ccc(NC(=O)c2cnn(-c3ccc(F)cc3F)c2C2CCN(C(=O)OC(C)(C)C)CC2)cc1Cl	7.9µM*
COc1ccc(-c2nc(C)nc3c2CN([S+](=O)([O-])c2cccc(OC)c2)CC3)cc1	-7%
CCn1nc(C)c(CCNC(=O)[C@H]2CNC[C@H](C(=O)N3CCCC3)C2)c1C	-4%
O=C(NCC1CC1)c1ccc2c(c1)C1(CCN(CC3CC3)C1)CN2Cc1ccccc1 (stereo unspecified)	-2%[44.1 µM]
Cn1cc(C(=O)NCC2CN(CCCc3ccccc3)CC23CN(c2ccccc2)C3)cn1 (stereo unspecified)	-10%
CN(CCN1CCCCCC1)C(=O)c1cc(COc2ccccc2)[nH]n1	7.9µM*
CCN(C(=O)c1cc2c(Cl)nc3ccc(C)cc3c2s1)c1cc(OC)ccc1OC	8.9µM*
Cc1nc(CN2CC3(CCN(C)C3)c3cc(C(=O)NCCc4ccccc4)ccc32)cs1 (stereo unspecified)	11µM*
SMILES	Pf Dd2 growth
CC(C)c1ccc(NC(=O)Cn2c(=O)n(CC3CCC(C(=O)NCCc4ccccc4)CC3)c(=O)c3ccccc32)cc1 (stereo unspecified)	3.2µM*
CCCN1CCCC2(CCN(Cc3cnc(N4CCOCC4)s3)C2)C1=O (stereo unspecified)	6%
COc1ccc2cc(C(=O)NCC(=O)N3CCCCCCNC(=O)CC3c3ccccc3)[nH]c2c1 (stereo unspecified)	14µM*
Cc1cccc(NC(=O)C2CCN(c3nnc(-n4c(C)ccc4C)s3)CC2)c1C	i
Cc1ccc(Cl)cc1NC(=O)c1ccc(-c2nc(CSc3ccccc3)c(C)o2)cc1	i
COc1ccccc1NC(=O)CSc1nc(-c2cccc(Cl)c2)nc2c1Cc1c(CO)cnc(C)c1O2	7%
COc1ccc(-c2nc(-c3c(C)noc3C)cc3cc(CO)oc23)cn1	19%[44.1 µM]
CC(C)c1ccc(CN2CCc3ncc(C(=O)Nc4ccccc4)n3CC2)cc1	13µM*
O=C1COC[C@H]([C@H](O)c2ccc(NS(=O)(=O)c3ccc(F)cc3)cc2)N1	-3%[44.1 µM]
COC(=O)CNC(=O)c1nc(-c2ccc(Cl)nc2)c2cnccn12	10%
COCCOC1CN(C2CCN(S(=O)(=O)c3ccccc3)CC2)C12CCCCC2 (stereo unspecified)	i
CCC1c2nccn2CCCN1C(=O)c1ccc2c(c1)OCO2 (stereo unspecified)	-20%
COc1ccccc1NC(=O)CSc1nc(-c2ccc(C(C)(C)C)cc2)c(C#N)c(=O)[nH]1	10µM*
CN(C)c1cccc(-c2cnc3[nH]cc(CC(=O)NCc4cccnc4)c3c2)c1	8.9µM*
COc1ccc(-c2nc3cc(C)ccc3cc2CN2CCCC(O)C2)cc1OC (stereo unspecified)	-19%
CCC1(O)CCC12CCN(C(=O)c1ccoc1)CC2 (stereo unspecified)	-21%
Cc1cc(NC(=O)c2ccc3c(c2)N(Cc2cccc(Cl)c2)C(=O)c2ccccc2S3=O)ccc1Br (stereo unspecified)	10µM*
CCOc1ccc(CNC(=O)C2Cc3ccccc3N2C(=O)CC)cc1OC (stereo unspecified)	28%
CCOc1ccc(NC(=O)C(CC)n2c(=O)c(-c3ccccc3NC(C)=O)nc3ccccc32)cc1 (stereo unspecified)	-8%
CCc1cccc(C)c1Nc1c(-c2cccc(O)c2)nc2cnccn12	8.9µM*
CC(C)(C)C1CCc2nc(NC(=O)Cc3ccc(Cl)cc3)sc2C1 (stereo unspecified)	10µM*
COC1CCOC2(CCN(S(=O)(=O)c3ccccc3)CC2)C1 (stereo unspecified)	24%
COc1ccc(-c2cc(N3CCCC(NC(=O)c4cc(C)ccc4C)C3)n[nH]2)cc1 (stereo unspecified)	-7%
O=C(c1ccsc1)N1CCC2(CC1)CC(N(Cc1ccccc1)C1CC1)CCO2 (stereo unspecified)	-28%
O=C1c2[nH]nc(-c3ccccc3O)c2C(c2cccc(Br)c2)N1Cc1ccncc1 (stereo unspecified)	-4%
SMILES	Pf Dd2 growth
O=C(NCCC1=CCCCC1)c1nnn2cc(-c3ccccc3)[nH]c(=O)c12	-2%
O=C(CSC1=Nc2ccccc2N=C(c2ccc(F)cc2)C1)Nc1cccc(C(F)(F)F)c1	i
Cc1ccc(/C=C/c2onc(C)c2S(=O)(=O)N2CCC(C(=O)N3CCN(c4ccccc4F)CC3)CC2)cc1	6.3µM*
CSc1cccc(NC(=O)Nc2ccc(-c3nnc4n3CCCC4)cc2)c1	25%
Cn1cnc(C(=O)N2CCCN(S(=O)(=O)c3ccccc3)CCC(=O)NCC2)c1	-6%
COc1ccc(-c2nc(C3CC(=O)N(Cc4ccccc4OC)C3)no2)c(C)c1 (stereo unspecified)	-25%
Cc1cc(C)n(-c2nnc(Nc3cc(Cl)ccc3C)c3ccccc23)n1	61%
COc1cc(C(=O)NC2CCN(c3cc(-c4cccs4)[nH]n3)C2)cc(OC)c1OC (stereo unspecified)	i
COc1ccccc1-c1cc(-c2ccc(=O)[nH]c2)c2cncn2c1	15%[44.1 µM]
CCNC(=O)[C@@H]1C[C@H](NC(=O)c2ccn(CC)n2)CN1Cc1nc(C)no1	3%
CC1=C[C@@H](CNC(=O)C2CC2)[C@H](C(C)C)C[C@H]1Cc1nc2ccncc2[nH]1	-19%[44.1 µM]
CCNC(=O)N(C1CC1)C1CCOC2(CCN(C(=O)Nc3ccc(OC)cc3)CC2)C1 (stereo unspecified)	29%
CC(=O)C1=C(c2ccc(Cl)c(Cl)c2)N(C(C)=O)n2c(nnc2-c2ccccc2)S1	35%
CC(=O)c1ccc(NC(=O)c2cc(C)nn2-c2ccccc2)cc1	i
Cc1cc(Cl)ccc1S(=O)(=O)NC1CCc2nn(C)c(=O)n2CC1 (stereo unspecified)	41%
COc1ccc(-c2ccc3nnc(CNC(=O)COc4ccc(F)cc4)n3n2)cc1	-1%
COC[C@@H]1CN(C(=O)c2ccc(OC)c(F)c2)C[C@H]1C(N)=O	17%
CN1CCN(C2(CNC(=O)c3ccc(C(C)(C)C)cc3)CCCCC2)CC1	i
O=C(Nc1ncc(-c2ccccc2)c2c1OCC2)C1CCOCC1	33%[44.1 µM]
O=C1CC(c2ccccc2)N(S(=O)(=O)c2cccs2)CCCCCN1 (stereo unspecified)	i
Cc1cccc(-n2nnc(-c3nc(-c4cccs4)no3)c2N)c1C	-4%
CCc1c(C)c2ccc(O)c(CN3CCN(c4ccccc4)CC3)c2oc1=O	1.3µM*
COc1ccc(OC)c(C2NC(=O)NC(C)=C2C(=O)Nc2ccc(F)cc2)c1 (stereo unspecified)	-12%
